In PubChem BioAssay AID1626 (SRMLSC, 2009):
The campaign covered roughly 220,000 compounds. About 2,000 (0.91%) were called active. Roughly 2% stayed inconclusive and do not appear here. These entries were drawn from the full list. Results with a measured potency or affinity are listed apart. A number with no mark means an inactive call. Cut-off read from the data, not from the text of the source: inconclusive = inhibition above about 80% without an active follow-up result; inactive = below that; test concentration not stated here.

Assay: M. tuberculosis H37Rv growth inhibitors, H37Rv strain (AID 1626);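 note: bacteria incubated seven days before Alamar blue readout; 0% = bacteria only wells and 100% = bacteria with antibiotic wells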
Conditions: hits give high values, concentration not given here
Compound CCN(CC)S(=O)(=O)c1ccc(/C=C/C(=O)O)cc1 has an inhibition of -3.16%. Work on CS(=O)(=O)N(Cc1ccccc1)c1ccc(C(=O)NCC2CCCO2)cc1 (stereo unspecified) yielded an inhibition of -13.4%. In the case of CCn1c(/C=C/c2cccc([N+](=O)[O-])c2)nc2ccccc2c1=O, the inhibition is reported as -7.86%. For CCn1c(/C=C/c2ccccc2[N+](=O)[O-])nc2ccccc2c1=O, the inhibition was 2.98%. Cc1ccc(NC(=O)CCNC(=O)c2ccco2)cc1 gave an inhibition of 3.05%. For COc1ccc(NCc2nnc(SCC(=O)NNC(=O)c3ccc(C)cc3)n2C)cc1, the inhibition was -19.4%. In the case of COc1ccc(N2CCN(c3oc(COc4ccccc4)nc3C#N)CC2)cc1, the inhibition is reported as -5.04%. CCN1CCN(c2oc(COc3ccc(-c4ccccc4)cc3)nc2C#N)CC1 gave an inhibition of 10.7%. O=S(=O)(c1ccc2oc(=S)[nH]c2c1)N1CCCCC1 showed an inhibition of -5.83%. CCC(C)[C@H](NC(=O)NCc1ccc(S(N)(=O)=O)cc1)C(=O)OC (stereo partly specified) gave an inhibition of 6.6%. Cn1cnc2c1c(=O)n(Cc1ccccc1)c(=O)n2C gave an inhibition of -6.11%. c1ccc(-c2cc3c(N4CCCC4)ncnc3s2)cc1 gave an inhibition of 2.65%. With c1ccc(-c2cc3c(N4CCN(c5ncccn5)CC4)ncnc3s2)cc1 the inhibition was -0.33%. With Oc1ccc(N2CCN(c3ncnc4sc(-c5ccccc5)cc34)CC2)cc1 the inhibition was 69.8%. For CN1CCN(c2ncnc3sc(-c4ccccc4)cc23)CC1, the inhibition was 0.51%. O=C(NCCN1CCOCC1)N1CCOCC1 gave an inhibition of -3.24%. COc1ccc(Cl)cc1NC(=O)c1ccccc1C gave an inhibition of 4.11%. Cc1cc(C)c2nc(SC(C)C#N)cc(C)c2c1 (stereo unspecified) gave an inhibition of 9.89%. For O=C(CN(Cc1ccco1)C(=O)c1ccccc1)Nc1ccc(Cl)c(Cl)c1, the inhibition was 0.53%. O=C(Nc1ccccc1)C12CC3CC(C1)CC(n1cnc([N+](=O)[O-])n1)(C3)C2 gave an inhibition of 3.45%. In the case of O=C(Nc1cccc([N+](=O)[O-])c1)C12CC3CC(C1)CC(n1cnc([N+](=O)[O-])n1)(C3)C2, the inhibition is reported as 3.76%. O=C1c2ccsc2SCCN1Cc1ccccc1Cl showed an inhibition of 8.66%. Work on COCCNC(=O)/C(C#N)=C\c1ccc(CNC(=O)C(=O)Nc2ccc(C)c(C)c2)o1 yielded an inhibition of -19%. Work on CCC(=O)N1CCc2cc(S(=O)(=O)CCC(=O)NCc3ccco3)ccc21 yielded an inhibition of -7.3%. O=C(c1ccc2ccccc2c1)C1CCCN(C(=O)CCn2cnnn2)C1 (stereo unspecified) gave an inhibition of 3.36%. For Cn1ccnc1C(O)c1ccccc1 (stereo unspecified), the inhibition was 6.73%. COc1ccc(C(O)c2nccn2C)cc1 (stereo unspecified) showed an inhibition of 4.48%. Compound O=C(NN1C(=O)C2C(C1=O)C1C=CC2C12CC2)c1ccc(Cl)cc1 (stereo unspecified) has an inhibition of 7.63%. With Cc1ccc(NS(=O)(=O)c2cccc([N+](=O)[O-])c2)nc1 the inhibition was 2.81%. Cc1ccc(-c2nnc(N3CCN(C(=O)CN4CCOCC4)CC3)c3ccccc23)cc1 showed an inhibition of 0.29%. CCC(=O)N1CCN(c2nc(-c3ccccc3)c3c(c2C#N)CCCC3)CC1 gave an inhibition of 6.35%. CCc1nc(N2CCN(C(=O)c3ccccc3)CC2)c(C#N)c2c1COC(C)(C)C2 gave an inhibition of -3.57%. With O=C(c1ccco1)N1CCN(c2nnc(-c3ccccc3)c3ccccc23)CC1 the inhibition was 1.18%. Compound CC1(C)Cc2c(C#N)c(N3CCN(C(=O)c4ccco4)CC3)nc(Cc3ccccc3)c2CO1 has an inhibition of -5.53%. With CC(C)C(=O)N1CCN(c2nc(-c3ccccc3)c3c(c2C#N)CCCC3)CC1 the inhibition was 7.25%. For O=C(/C=C/c1ccc(Br)cc1)NCc1cccs1, the inhibition was 8.29%. With Cc1cc(C)cc(N2C(=O)CSC2c2cccs2)c1 (stereo unspecified) the inhibition was -1.33%. O=C(O)c1sccc1SCc1ccc(Cl)c(Cl)c1 gave an inhibition of -2.78%. O=C(CNS(=O)(=O)c1cccc(Cl)c1)Nc1ccc(-c2nc3ccccc3s2)cc1 gave an inhibition of 1.91%. For O=C1[C@@H]2[C@H](C(=O)N1Cc1cccnc1)[C@H]1C=C[C@@H]2C1, the inhibition was 4%. COc1ccc(NC(=O)NCCCN2CCC(Cc3ccccc3)CC2)cc1 showed an inhibition of -4.94%. Compound C#C[C@]1(O)CCC2C3CCC4=Cc5oncc5CC4(C)C3CCC21C (stereo partly specified) has an inhibition of 3.82%. For CCOC(=O)c1sc(N2N=C(C)C(N=Nc3cccc(C)c3)C2=O)nc1C (stereo unspecified), the inhibition was 57.3%. For NCCOc1cnn(-c2ccccc2Cl)c(=O)c1Cl, the inhibition was 0.22%. With COc1ccc(NC(=O)N2CCCC(c3nc(-c4ccc(C(C)C)cc4)no3)C2)cc1 (stereo unspecified) the inhibition was 10.7%. Cn1c(-c2ccc3c(c2)OCO3)cnc1NCc1ccc(Cl)cc1 showed an inhibition of -3.22%. For Cn1c(-c2ccc3c(c2)OCO3)cnc1NCc1ccccc1, the inhibition was -5.95%. With CC(C)C[C@H](NC(=O)c1nc[nH]c1C(=O)NCc1ccccc1)C(=O)OCc1ccccc1 the inhibition was -9.88%. O=S(=O)(c1ccc(-n2cnnn2)cc1)N1CCC(N2CCCCC2)CC1 gave an inhibition of 0.43%. CC(C)CNC(=O)NC(=O)COC(=O)c1cccc(NS(=O)(=O)c2ccc(F)c(F)c2)c1 gave an inhibition of 27.8%. Cc1cc(C)n2c(=S)[nH]nc2n1 showed an inhibition of -1.62%. Work on CCCC(=O)NC(C)c1nc2ccccc2n1CC (stereo unspecified) yielded an inhibition of 1.48%. Compound Cc1ccc(NC(=O)C2CCN(C(=O)NC3CCCCC3)CC2)cc1Cl has an inhibition of 7.5%. Compound O=C(Nc1ccc(Cl)cc1)NC1CCCCC1 has an inhibition of -3.67%. Work on CC(C)c1ccc(NC(=S)NC2CCCCCC2)cc1 yielded an inhibition of -13.8%. For O=C(Nc1ccc(F)c(F)c1)NC1CCCCC1, the inhibition was -11.3%. Work on Cc1noc(C)c1S(=O)(=O)N1CCCCC1 yielded an inhibition of -4.38%. With CCC(C)(C)C(=O)Nc1ccc(OC)cc1[N+](=O)[O-] the inhibition was -0.65%. With Cc1csc(NC(=O)c2cc3c(s2)CCCCC3)n1 the inhibition was 16.1%. For CCc1nnc(NC(=O)c2cc3c(s2)CCCCC3)s1, the inhibition was -9.6%. Cc1cc(Cl)ccc1NC(=O)C1CCCN1C(=O)c1cccs1 (stereo unspecified) showed an inhibition of 0.31%. For CCN(CC)CCn1c(SCC(=O)NCc2ccccc2)nc2c(sc3ccccc32)c1=O, the inhibition was 3.01%. Work on COc1ccc(Nc2c3c(nc4ccccc24)CCCC3)cc1OC yielded an inhibition of 8.23%. Work on O=C(CSc1nnc(NC(=O)c2ccccc2C(=O)O)s1)Nc1ccccc1Cl yielded an inhibition of -9.06%. For CCOc1cc(/C=C/c2cc(C(F)(F)F)[nH]c(=O)n2)ccc1O, the inhibition was 2.01%. COc1cc(C(=O)N/N=c2/sc3ccccc3n2C)cc(OC)c1OC gave an inhibition of -5.9%. Work on COc1ccccc1NC(=O)c1cc2ccccc2nc1C yielded an inhibition of 2.95%. With O=C(COc1ccc2c(-c3ccccc3)cc(=O)oc2c1)NCc1cccs1 the inhibition was 1.19%. Work on CCCc1cc(=O)oc2cc(OCC(=O)NCc3cccs3)ccc12 yielded an inhibition of 7.98%. In the case of COc1ccc(Cn2ccnc2CO)cc1[N+](=O)[O-], the inhibition is reported as -1.53%. O=C(O)c1cc(-c2ccccc2)nc2ccccc12 showed an inhibition of -5.49%. Compound COc1cccc(-c2cc(C(=O)Nn3cnnc3)c3ccccc3n2)c1 has an inhibition of 2.95%. In the case of COc1ccc(-c2cc(C(=O)Nc3nc4c(C)cccc4s3)c3ccccc3n2)cc1OC, the inhibition is reported as 12.1%. Compound O=C(NC(=S)Nc1ccccc1)c1cc(-c2ccccc2)nc2ccccc12 has an inhibition of -4.77%. COc1ccc(-c2cc(C(=O)Nc3ccc(O)cc3)c3ccccc3n2)cc1OC gave an inhibition of 14.5%. With O=C(Nc1nc2ccccc2s1)c1cc(-c2ccco2)nc2ccccc12 the inhibition was 13.9%. With O=C(C[n+]1ccccc1)Nc1c(Cl)cc(Cl)cc1Cl the inhibition was -1.93%. Work on Cn1cnnc1SCC(=O)Nc1nc(-c2ccccc2)cs1 yielded an inhibition of -4.7%. In the case of COc1ccc(NC(=O)CSc2nc3c([nH]c4ccccc43)c(=O)n2C)cc1, the inhibition is reported as 7.61%. With Cc1ccc(OCC(=O)c2cc(C)n(CC(F)(F)F)c2C)c([N+](=O)[O-])n1 the inhibition was -2.91%. In the case of N/C(CS(=O)(=O)c1ccccn1)=N\OC(=O)c1ccc(Cl)cc1, the inhibition is reported as -1.94%. Cn1ncc(N)c1C(=O)Nc1cccc(C(F)(F)F)c1 showed an inhibition of 4.36%. For O=C(c1cccc(Cl)c1)N1CCC(=O)N(C(COCc2ccccc2)Cc2ccccc2)CC1 (stereo unspecified), the inhibition was -0.16%. CCOC(=O)c1sc2nc3c(SCC(=O)O)cc(C(=O)c4cc(F)ccc4O)cn3c(=O)c2c1C gave an inhibition of -5.14%. Work on FC(F)(F)c1cc(Oc2ccc(Cl)cc2)nc(-c2ccccn2)n1 yielded an inhibition of 11.7%. COc1ccc(Oc2nc(-c3ccncc3)nc3ccccc23)cc1 gave an inhibition of 3.37%. Cc1ccc(Oc2nc(C(F)(F)F)nc3ccccc23)cc1 gave an inhibition of 9.79%. Compound CC(=O)Nc1ccc(Oc2nc(-c3ccccn3)nc3ccccc23)cc1 has an inhibition of -12.6%. Work on CC(=O)Nc1cccc(Oc2nc(-c3ccccn3)nc3ccccc23)c1 yielded an inhibition of 3.26%. CSc1nc(Oc2ccc(F)cc2)c2ccccc2n1 gave an inhibition of 8.64%. C/C(=N\Nc1nc(-c2ccccn2)nc2ccccc12)c1ccc(F)cc1 gave an inhibition of 67.4%. Cc1cc(Oc2ccc(Cl)cc2)nc(-c2ccccc2O)n1 showed an inhibition of 20.4%. Compound COc1cc(C(=O)c2nccc3cc(OC)c(OC)cc23)c([N+](=O)[O-])cc1OC has an inhibition of 1.27%. Compound COc1ccc(Nc2nnc(SCC(=O)/C=C3/N(C)c4ccccc4C3(C)C)s2)cc1 has an inhibition of 10.8%. For CCSc1nnc(-c2ccc(C)cc2)c2ccccc12, the inhibition was 18.7%. For Cc1onc(-c2ccccc2)c1C(=O)N/N=C/c1cc(Br)c(Br)o1, the inhibition was -1.13%.
